This is part of a sample that, as a whole, favours compounds with a hit. Of some 83,000 tested, about 20% had one in any assay.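 Negative percent growth values reflect cell death: -40 means 40% of the cells present at the start died, and -100 means all died.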 A number with no mark means an inactive call. The source made the active and inactive calls. How the source made its calls: active means growth percent below 10; inactive means the rest.
How the values were obtained:
Assay in all cases: NCI-60 one-dose screen, 48 h (100 = growth as untreated, 0 = no growth, -100 = all killed)
A549/ATCC NSCLC = settings: 10 µM unless noted
DU-145 prostate = settings: 10 µM unless noted
K-562 leukemia = settings: 10 µM unless noted
RXF 393 renal = settings: 10 µM unless noted
SF-295 CNS = settings: 10 µM unless noted
UACC-257 melanoma = settings: 10 µM unless noted
HCT-15 colon = settings: 10 µM
HT29 colon = settings: 10 µM unless noted
LOX IMVI melanoma = settings: 10 µM unless noted
SN12C renal = settings: 10 µM unless noted
MOLT-4 leukemia = settings: 10 µM
OVCAR-8 ovarian = settings: 10 µM unless noted
SK-OV-3 ovarian = settings: 10 µM unless noted
HS 578T breast = settings: 10 µM unless noted
BT-549 breast = settings: 10 µM
HCC-2998 colon = settings: 10 µM unless noted
CAKI-1 renal = settings: 10 µM unless noted
A498 renal = settings: 10 µM unless noted
HL-60(TB) leukemia = settings: 10 µM unless noted
OVCAR-4 ovarian = settings: 10 µM unless noted

Row | SMILES | growth (A549/ATCC NSCLC) | growth (DU-145 prostate) | growth (K-562 leukemia) | growth (RXF 393 renal) | growth (SF-295 CNS) | growth (UACC-257 melanoma) | growth (HCT-15 colon) | growth (HT29 colon) | growth (LOX IMVI melanoma) | growth (SN12C renal) | growth (MOLT-4 leukemia) | growth (OVCAR-8 ovarian) | growth (SK-OV-3 ovarian) | growth (HS 578T breast) | growth (BT-549 breast) | growth (HCC-2998 colon) | growth (CAKI-1 renal) | growth (A498 renal) | growth (HL-60(TB) leukemia) | growth (OVCAR-4 ovarian)
1 | Nc1cccc(CC(=O)Nc2ccc(S(=O)(=O)F)cc2)c1 | 96.5% | 110% | 144% | 87.3% | 101% | 103% | 101% | 91.9% | 98% | 100% | 117% | 91.2% | 92.4% | 99.1% | 97% | 43.9% | – | – | – | –
2 | Fc1ccc(C2=NN(c3ccccc3)C(c3sc(N(CCCl)CCCl)nc3Cl)C2)cc1 (stereo unspecified) | 86.3% | 109% | 69.8% | 102% | 85.5% | 86.7% | 94.3% | 81.2% | 83.2% | 86.9% | 65.4% | 87.5% | 76.5% | 74.5% | 99.5% | 103% | 62.2% | 92.4% | 103% | 78.8%
3 | COc1cc(C2=NN(c3ccccc3)C(c3sc(N(CCCl)CCCl)nc3Cl)C2)cc(OC)c1OC (stereo unspecified) | 83% | 102% | 74.3% | 106% | 89.4% | 87.4% | 97.5% | 84.5% | 92.7% | 79.9% | 70.9% | 90.4% | 77.7% | 85.8% | 95.4% | 99.9% | 64% | 93.2% | 96.2% | 87.5%
4 | O=C(CI)Nc1ccc(Br)cc1 | 90.9% | 23.3% | -41.1% (active) | 26.5% | 98.2% | 92.9% | 1.13% (active) | -87.4% (active) | -78.6% (active) | 15.7% | -28.4% (active) | 11.9% | 101% | 132% | – | 102% | -67.5% (active) | 142% | 69.6% | 27.4%
5 | CN1CC2CCC(C1)C2=O | 102% | 115% | 93.1% | 119% | – | 102% | 106% | 100% | 98.1% | – | 91.3% | 104% | 91.8% | 108% | 88.8% | 114% | 91.7% | 110% | 96.3% | 103%
6 | ClCCN(CCCl)c1nc(Cl)c(C2CC(c3ccc(Cl)cc3)=NN2c2cc(Cl)cc(Cl)c2)s1 (stereo unspecified) | 97.7% | 116% | 91.7% | 119% | 101% | 94.4% | 105% | 94.4% | 106% | – | 95% | 99.1% | 87.1% | 89.7% | 103% | 109% | 82.9% | 101% | 104% | 99.7%
7 | CC1(C)N=C(N)N=C(N)N1c1ccc(CCCCc2ccc(Cl)cc2S(=O)(=O)F)c(Cl)c1 | 9.77% (active) | 22.5% | 14.5% | 29.6% | 22.9% | 10.1% | 22.4% | 11.4% | 13.3% | 23.4% | 28.7% | 15.2% | 44.2% | 65.5% | 37% | 32% | 20.6% | 54.7% | 15.5% | 50.3%
8 | C=C=[CH][Sn]([c]1ccccc1)([c]1ccccc1)[c]1ccccc1 | -58.7% (active) | -91.1% (active) | – | -83.5% (active) | -42.7% (active) | -37.2% (active) | -48.6% (active) | -72.1% (active) | -77.2% (active) | -73.5% (active) | – | -30% (active) | -57.1% (active) | 27% | -34.9% (active) | -67.2% (active) | -40.4% (active) | – | – | -40.2% (active)
9 | O=[N+]([O-])c1ccccc1N1CCNCC1 | 95% | 108% | 91.7% | 121% | 104% | 94.4% | 105% | 85.4% | 95.8% | 97.1% | 103% | 107% | 96% | 107% | 111% | 100% | 94.1% | 97.6% | 80.1% | 99.4%
10 | C[CH2][Sn]([CH2]C)([CH2]C)[NH]S(=O)(=O)c1ccc(C)cc1 | 102% | 113% | 116% | 123% | 104% | 105% | 96.5% | 116% | 92.3% | 106% | 101% | 104% | 110% | 89.4% | – | 99.9% | 88.6% | 68% | 104% | 103%
11 | COC1=CC(=O)OC(CCc2ccc3c(c2)OCO3)C1 (stereo unspecified) | 96% | 122% | 122% | 70.2% | 116% | 97.8% | 103% | 97.1% | 98.5% | 107% | 121% | 96.1% | 112% | 109% | 92.5% | 132% | 120% | 101% | 113% | 106%
12 | O=C1NC(=S)NC(=O)C1=Cc1ccccc1 | 101% | 122% | – | 115% | 97.9% | 115% | 99.5% | 139% | 85.1% | 106% | 115% | 110% | – | 95.9% | – | 106% | 95% | – | – | 114%
13 | CC(=O)C1C(=O)N(C)C(=O)N(C)C1=O | 96.1% | 111% | 108% | 107% | – | 98.6% | 93.4% | 102% | 107% | 104% | 104% | 109% | 115% | 107% | 106% | 112% | 102% | 83.2% | 104% | 105%
14 | Cc1ccc(N)cc1[As]=[As]c1cc(N)ccc1C (stereo unspecified) | 69.8% | -40.6% (active) | -5.72% (active) | – | 73.2% | -97.3% (active) | -68.5% (active) | -84.6% (active) | -56.9% (active) | -86.5% (active) | -29.9% (active) | -95.3% (active) | 75.3% | – | -93.6% (active) | -73.8% (active) | -91.2% (active) | -26.3% (active) | -43.9% (active) | -83.1% (active)
15 | CCC(C)[C@H]1O[C@]2(C=C[C@@H]1C)C[C@@H]1C[C@@H](C/C=C(\C)[C@@H](OC3C[C@H](OC)C(O[C@H]4C[C@H](OC)[C@@H](O)[C@H](C)O4)[C@H](C)O3)[C@@H](C)/C=C/C=C3\CO[C@@H]4[C@H](O)C(C)=C[C@@H](C(=O)O1)[C@]34O)O2 (stereo partly specified) | 6.21% (active) | 11.4% | – | – | -41.9% (active) | -17.1% (active) | -20.2% (active) | -63.6% (active) | -93.1% (active) | 1.84% (active) | -26.6% (active) | 12.5% | 12.6% | -13% (active) | -39.1% (active) | -49% (active) | 19.8% | -24.9% (active) | -26.2% (active) | 16.4%
16 | COc1ccc(C2=NN(c3ccccc3)C(c3sc(N(CCCl)CCCl)nc3Cl)C2)cc1 (stereo unspecified) | 85.6% | 106% | 64.1% | 110% | 93.2% | 89.7% | 97.9% | 72.6% | 89.8% | 90.5% | 67.5% | 87.8% | 75.9% | 80.9% | 108% | 107% | 69.4% | 122% | 99.8% | 91.9%
17 | CC1COC(=O)C1 (stereo unspecified) | 101% | 104% | – | 103% | 99.8% | 104% | 105% | 98.2% | 100% | 98.4% | 102% | 104% | 96.1% | 99.2% | 102% | 98.6% | 96.1% | 89.2% | 105% | 109%
